Source: PubChem BioAssay AID1159580 (chemical genetic matrix, 2015)
In all, about 5,500 compounds went through this assay and about 2,000 (36%) were called active. About 18% were inconclusive and are not listed. Rule as the data show it: active = normalized growth mostly below about 0.91 (no sharp cut-off); inconclusive = no clear call, values can overlap the other calls; inactive = mostly above about 0.92. Some of the results follow.

Test: chemical genetic growth profiling, strain panel (AID 1159580);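 also: tested at 20 µM; growth read once vehicle control cultures reached saturation at 30 °C; 1 = growth at the plate median or of vehicle wells; lower values mean less growth of the strain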
Settings: growth OD

Measured: normalized growth

Nc1ncnc2c1ncn2[C@@H]1O[C@H](CO)[C@@H](O)[C@H]1O
inactive: S. cerevisiae deletion strains, locus YJR066W, strain TOR1, stronger effect = lower value 0.966 | S. cerevisiae deletion strains, locus YJR075W, strain HOC1, stronger effect = lower value 0.99 | S. cerevisiae deletion strains, locus YKL009W, strain mrt4, stronger effect = lower value 0.961 | S. cerevisiae deletion strains, locus YKL068W, stronger effect = lower value 0.983 | S. cerevisiae deletion strains, locus YKL085W, strain MDH1 (second series), stronger effect = lower value 0.965 | S. cerevisiae deletion strains, locus YKL085W, strain MDH1, stronger effect = lower value 0.965 | S. cerevisiae deletion strains, locus YKL160W, strain elf1, stronger effect = lower value 0.955 | S. cerevisiae deletion strains, locus YKR001C, strain vps1, stronger effect = lower value 0.997 | S. cerevisiae deletion strains, locus YKR026C, strain gcn3, stronger effect = lower value 0.987 | S. cerevisiae deletion strains, locus YKR091W, strain srl3, stronger effect = lower value 0.994 | S. cerevisiae deletion strains, locus YLL001W, strain dnm1, stronger effect = lower value 0.922 | S. cerevisiae deletion strains, locus YLL026W, stronger effect = lower value 0.99 | S. cerevisiae deletion strains, locus YLL041C, strain sdh2, stronger effect = lower value 0.99 | S. cerevisiae deletion strains, locus YLR027C, strain aat2, stronger effect = lower value 0.994 | S. cerevisiae deletion strains, locus YLR039C, strain RIC1, stronger effect = lower value 0.95 | S. cerevisiae deletion strains, locus YLR058C, strain SHM2, stronger effect = lower value 0.971 | S. cerevisiae deletion strains, locus YLR102C, strain apc9, stronger effect = lower value 0.978 | S. cerevisiae deletion strains, locus YLR113W, strain HOG1, stronger effect = lower value 1.01 | S. cerevisiae deletion strains, locus YLR221C, strain rsa3, stronger effect = lower value 0.95 | S. cerevisiae deletion strains, locus YLR258W, strain gsy2, stronger effect = lower value 0.975 | S. cerevisiae deletion strains, locus YLR262C, strain YPT6 (second series), stronger effect = lower value 0.974 | S. cerevisiae deletion strains, locus YLR262C, strain YPT6, stronger effect = lower value 0.913 | S. cerevisiae deletion strains, locus YLR268W, strain sec22, stronger effect = lower value 1 | S. cerevisiae deletion strains, locus YLR320W, strain mms22, stronger effect = lower value 0.939 | S. cerevisiae deletion strains, locus YLR330W, strain CHS5, stronger effect = lower value 0.993 | S. cerevisiae deletion strains, locus YLR342W, strain FKS1 (second series), stronger effect = lower value 1.03 | S. cerevisiae deletion strains, locus YLR342W, strain FKS1, stronger effect = lower value 0.993 | S. cerevisiae deletion strains, locus YLR357W, strain rsc2, stronger effect = lower value 0.983 | S. cerevisiae deletion strains, locus YLR370C, strain arc18, stronger effect = lower value 0.967 | S. cerevisiae deletion strains, locus YLR371W, strain rom2, stronger effect = lower value 0.978 | S. cerevisiae deletion strains, locus YLR384C, strain iki3, stronger effect = lower value 0.982 | S. cerevisiae deletion strains, locus YLR418C, strain cdc73, stronger effect = lower value 0.945 | S. cerevisiae deletion strains, locus YML016C, strain PPZ1, stronger effect = lower value 0.987 | S. cerevisiae deletion strains, locus YML032C, strain rad52, stronger effect = lower value 0.949 | S. cerevisiae deletion strains, locus YML120C, strain ndi1, stronger effect = lower value 0.952 | S. cerevisiae deletion strains, locus YML124C, strain tub3, stronger effect = lower value 0.988 | S. cerevisiae deletion strains, locus YMR058W, strain fet3, stronger effect = lower value 0.995 | S. cerevisiae deletion strains, locus YMR078C, strain ctf18, stronger effect = lower value 0.972 | S. cerevisiae deletion strains, locus YMR125W, strain sto1, stronger effect = lower value 0.982 | S. cerevisiae deletion strains, locus YMR129W, stronger effect = lower value 0.995 | S. cerevisiae deletion strains, locus YMR205C, strain PFK2, stronger effect = lower value 0.944 | S. cerevisiae deletion strains, locus YMR223W, strain ubp8, stronger effect = lower value 0.956 | S. cerevisiae deletion strains, locus YMR231W, strain pep5, stronger effect = lower value 0.992 | S. cerevisiae deletion strains, locus YMR263W, strain SAP30, stronger effect = lower value 0.982 | S. cerevisiae deletion strains, locus YMR307W, strain GAS1, stronger effect = lower value 0.98 | S. cerevisiae deletion strains, locus YNL067W, strain RPL9B, stronger effect = lower value 0.967 | S. cerevisiae deletion strains, locus YNL071W, strain lat1, stronger effect = lower value 1 | S. cerevisiae deletion strains, locus YNL153C, strain GIM3, stronger effect = lower value 0.98 | S. cerevisiae deletion strains, locus YNL183C, strain NPR1, stronger effect = lower value 0.975 | S. cerevisiae deletion strains, locus YNL209W, strain ssb2, stronger effect = lower value 0.988 | S. cerevisiae deletion strains, locus YNL233W, strain BNI4, stronger effect = lower value 0.991 | S. cerevisiae deletion strains, locus YNL248C, strain rpa49, stronger effect = lower value 1.01 | S. cerevisiae deletion strains, locus YNL250W, strain rad50, stronger effect = lower value 0.978 | S. cerevisiae deletion strains, locus YNL271C, strain bni1, stronger effect = lower value 0.979 | S. cerevisiae deletion strains, locus YNL298W, strain CLA4, stronger effect = lower value 0.963 | S. cerevisiae deletion strains, locus YNL307C, strain MCK1, stronger effect = lower value 0.978 | S. cerevisiae deletion strains, locus YNL322C, strain KRE1 (second series), stronger effect = lower value 0.978 | S. cerevisiae deletion strains, locus YNR049C, strain mso1, stronger effect = lower value 0.982 | S. cerevisiae deletion strains, locus YNR052C, strain pop2, stronger effect = lower value 0.977 | S. cerevisiae deletion strains, locus YOL006C, strain TOP1, stronger effect = lower value 1.02 | S. cerevisiae deletion strains, locus YOL012C, strain htz1 0.737 | S. cerevisiae deletion strains, locus YOL147C, strain pex11, stronger effect = lower value 0.987 | S. cerevisiae deletion strains, locus YOR001W, strain rrp6, stronger effect = lower value 1.02 | S. cerevisiae deletion strains, locus YOR061W, strain CKA2, stronger effect = lower value 0.96 | S. cerevisiae deletion strains, locus YOR069W, strain VPS5, stronger effect = lower value 0.99 | S. cerevisiae deletion strains, locus YOR070C, strain gyp1, stronger effect = lower value 0.987 | S. cerevisiae deletion strains, locus YOR080W, strain dia2, stronger effect = lower value 0.995 | S. cerevisiae deletion strains, locus YOR083W, strain WHI5, stronger effect = lower value 0.96 | S. cerevisiae deletion strains, locus YOR106W, strain vam3, stronger effect = lower value 0.971 | S. cerevisiae deletion strains, locus YOR136W, strain idh2, stronger effect = lower value 0.982 | S. cerevisiae deletion strains, locus YOR144C, strain elg1, stronger effect = lower value 0.978 | S. cerevisiae deletion strains, locus YOR184W, strain ser1, stronger effect = lower value 0.967 | S. cerevisiae deletion strains, locus YOR231W, strain MKK1, stronger effect = lower value 1.03 | S. cerevisiae deletion strains, locus YOR265W, strain rbl2, stronger effect = lower value 0.983 | S. cerevisiae deletion strains, locus YOR270C, strain vph1, stronger effect = lower value 0.966 | S. cerevisiae deletion strains, locus YOR290C, strain snf2, stronger effect = lower value 0.955 | S. cerevisiae deletion strains, locus YOR316C, strain cot1, stronger effect = lower value 0.978 | S. cerevisiae deletion strains, locus YPL051W, strain arl3, stronger effect = lower value 0.988 | S. cerevisiae deletion strains, locus YPL078C, strain atp4, stronger effect = lower value 0.969 | S. cerevisiae deletion strains, locus YPL106C, strain sse1, stronger effect = lower value 0.955 | S. cerevisiae deletion strains, locus YPL240C, strain hsp82, stronger effect = lower value 0.998 | S. cerevisiae deletion strains, locus YPL241C, strain CIN2, stronger effect = lower value 0.99 | S. cerevisiae deletion strains, locus YPL256C, strain CLN2, stronger effect = lower value 0.982 | S. cerevisiae deletion strains, locus YPR119W, strain clb2, stronger effect = lower value 0.984 | S. cerevisiae deletion strains, locus YPR141C, strain kar3, stronger effect = lower value 0.972 | S. cerevisiae deletion strains, locus YPR163C, strain tif3, stronger effect = lower value 0.969 | S. cerevisiae deletion strains, locus YPR167C, strain met16, stronger effect = lower value 0.963 | S. cerevisiae deletion strains, strain wtn01, stronger effect = lower value 1.02 | S. cerevisiae strains, strain wild type, stronger effect = lower value 0.989
